Measurements taken from PubChem BioAssay (NCI).
This is part of a sample that, as a whole, favours compounds with a hit. Of some 79,000 tested, about 15% had one in any assay. A number with no mark means an inactive call. Calls of active or inactive are those of the source. Rule as the data show it: active = growth inhibition above about 70%; inactive = the rest.

Tests used:
[1] = NCI Yeast Anticancer Drug Screen. Data for the rad50 strain (AID 155);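 also: 0% = growth of vehicle-only cultures of the same strain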; conditions: S. cerevisiae rad50 strain growth inhibition, active compounds read high
Summary of the method: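 Cells are treated with compound, grown, and their growth is then scored against vehicle-only cultures of the same repair-deficient yeast strain.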

[2] = NCI Yeast Anticancer Drug Screen. Data for the mec2-1 strain (AID 157); conditions: S. cerevisiae mec2-1 strain, active compounds read high
Summary of the method: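 Vehicle-treated cultures served as reference for growth inhibition of compound-exposed mec2-1 yeast.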

[3] = NCI Yeast Anticancer Drug Screen. Data for the sgs1 mgt1 strain (AID 161);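 also: 0% = growth of cultures given vehicle only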; conditions: S. cerevisiae sgs1 mgt1 strain, active compounds read high
Summary of the method: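 Test agents were incubated with a DNA-repair-mutant yeast strain. Growth was then read and compared against vehicle-treated controls.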

[4] = NCI Yeast Anticancer Drug Screen. Data for the cln2 rad14 strain (AID 165);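 also: 0% = growth equal to vehicle treated cultures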; conditions: S. cerevisiae cln2 rad14 strain, active compounds read high
Summary of the method: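 Each compound was tested on cln2 rad14 yeast. Inhibition of growth was calculated against vehicle-exposed controls.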

[5] = NCI Yeast Anticancer Drug Screen. Data for the bub3 strain (AID 167); conditions: S. cerevisiae bub3 mutant strain, active compounds read high
Summary of the method: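 Part of a panel of yeast mutants defective in DNA damage repair or cell cycle regulation. Each strain is grown with compound, and inhibition is calculated relative to solvent-treated cultures.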

[6] = NCI Yeast Anticancer Drug Screen. Data for the mlh1 rad18 strain (AID 175); conditions: S. cerevisiae mlh1 rad18 strain growth inhibition, active compounds read high
Summary of the method: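 Vehicle-treated cultures served as the reference for growth inhibition in a yeast strain carrying DNA damage repair alterations exposed to each compound.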

[7] = at 5.0 µM (retest, dose inferred, filed as 0.5)
[8] = at 50.0 µM (retest, dose inferred, filed as 5.0)

SMILES	growth inhibition [1, 7]	growth inhibition [1, 8]	growth inhibition ([1]; at 50.0 µM)	growth inhibition [2, 7]	growth inhibition [2, 8]	growth inhibition ([2]; at 50.0 µM)	growth inhibition [3, 7]	growth inhibition [3, 8]	growth inhibition ([3]; at 50.0 µM)	growth inhibition [4, 7]	growth inhibition [4, 8]	growth inhibition ([4]; at 50.0 µM)	growth inhibition [5, 7]	growth inhibition [5, 8]	growth inhibition ([5]; at 50.0 µM)	growth inhibition [6, 7]	growth inhibition [6, 8]	growth inhibition ([6]; at 50.0 µM)
CCCC/C=C\CCCCCCCCCC1=C(O)C(=O)C=C(OC)C1=O	65%	83% (active)	60.9%	64%	89% (active)	69.6%	74% (active)	91% (active)	65.3%	40%	62%	42.5%	77% (active)	86% (active)	63%	71% (active)	87% (active)	57.7%
Oc1ccc(N(Cc2ccccc2)Cc2ccccc2)cc1	4%	47%	98.2% (active)	4%	58%	97.9% (active)	6%	40%	98.4% (active)	0%	93% (active)	97.7% (active)	7%	89% (active)	97.6% (active)	6%	69%	97.3% (active)
C/C=C\c1cc2c(cc1CC#N)OCO2	8%	42%	-21.3%	5%	14%	20.1%	13%	51%	42.5%	12%	78% (active)	5.6%	1%	-2%	8.25%	17%	39%	25.6%
Nc1nc(=O)n(C2OC(CO)C(O)C2O)cc1[N+](=O)[O-] (centres undefined)	-10%	-9%	-5.75%	-6%	-15%	18.9%	-2%	-5%	4.45%	-40%	-13%	-10.2%	-7%	1%	-12.7%	1%	-5%	17.9%
COc1ccc2c(c1)CCC1C2CCC2(C)C(=O)C(SC3=NC=NC4=NC=NC43)CC12 (centres undefined)	24%	97% (active)	97% (active)	25%	99% (active)	92.7% (active)	49%	99% (active)	96.7% (active)	-3%	98% (active)	91.8% (active)	19%	97% (active)	92.2% (active)	20%	98% (active)	96.2% (active)
O=C1CCCC2c3ccccc3NC12 (centres undefined)	-147%	-137%	1.85%	-50%	-57%	34.6%	-64%	-64%	-2%	-51%	-56%	78.7% (active)	-68%	-75%	-17.9%	-139%	-111%	9.5%
O=C(Nc1cc(Cl)cc(Cl)c1)C(F)(F)F	27%	98% (active)	83.9% (active)	34%	100% (active)	87.5% (active)	37%	99% (active)	96.4% (active)	9%	99% (active)	92.4% (active)	96% (active)	99% (active)	85% (active)	59%	99% (active)	97.4% (active)
Cc1c(-c2ccccc2)ccnc1/C=N/NC(=S)Nc1ccccc1	1%	39%	89.2% (active)	1%	31%	94% (active)	4%	88% (active)	95.1% (active)	1%	23%	92.1% (active)	-2%	49%	95.7% (active)	-5%	59%	93.8% (active)
O=C(O)COc1ccccc1C(=O)O	0%	-3%	4.55%	-2%	-3%	29.4%	1%	0%	-1.95%	-2%	2%	23.8%	-5%	-5%	11.6%	1%	-1%	5.7%
N#Cc1cc2c(cc1Cl)Sc1nccn1S2(=O)=O	5%	36%	28.4%	6%	52%	34.7%	19%	63%	43.7%	-1%	17%	39.2%	10%	90% (active)	76.7% (active)	2%	62%	64%
OC(CCN1CCOCC1)c1ccc(Sc2ccccc2)cc1 (centres undefined)	55%	29%	98% (active)	46%	21%	98.9% (active)	61%	59%	98.6% (active)	53%	15%	67.1%	88% (active)	88% (active)	99.3% (active)	62%	58%	97.2% (active)
O=c1[nH]c(=O)c2n[nH]nc2[nH]1	6%	3%	0.45%	-1%	5%	-4.95%	1%	9%	33.4%	9%	8%	-42.5%	3%	3%	7.7%	3%	6%	24.1%
O=C1/C(=C/c2ccccc2[N+](=O)[O-])COc2ccccc21	37%	94% (active)	-4%	28%	96% (active)	12.7%	21%	92% (active)	13.2%	28%	94% (active)	8.75%	34%	98% (active)	15.1%	23%	98% (active)	8.65%
CCCCCCCCCCCC(=O)[O][Sn]([CH2]C)([CH2]C)[O]C(=O)CCCCCCCCCCC	7%	5%	79.3% (active)	2%	2%	88.3% (active)	3%	44%	95.8% (active)	5%	0%	48.1%	3%	-7%	16.4%	4%	12%	88.7% (active)
c1ccc([Si](C[CH2][Sn]([c]2ccccc2)([c]2ccccc2)[c]2ccccc2)(c2ccccc2)c2ccc([Si](C[CH2][Sn]([c]3ccccc3)([c]3ccccc3)[c]3ccccc3)(c3ccccc3)c3ccccc3)cc2)cc1	99% (active)	98% (active)	77.3% (active)	99% (active)	99% (active)	89.5% (active)	100% (active)	98% (active)	71.9% (active)	99% (active)	98% (active)	83.8% (active)	99% (active)	98% (active)	97.6% (active)	99% (active)	98% (active)	73.1% (active)
COc1ccc(C(=O)O)c(-c2c(C(=O)O)ccc(OC)c2OC(C)=O)c1	3%	1%	16.5%	-5%	9%	3.05%	-18%	7%	-3.85%	2%	-2%	63.7%	0%	-5%	73% (active)	14%	13%	54.6%
O=C(O)CC1c2ccc3ccccc3c2CCC1c1ccccc1 (centres undefined)	74% (active)	99% (active)	99.6% (active)	44%	99% (active)	99.6% (active)	68%	99% (active)	99.7% (active)	34%	99% (active)	99.5% (active)	30%	99% (active)	99.5% (active)	78% (active)	99% (active)	99.5% (active)
Nc1cc(Cl)ccc1SSc1ccc(Cl)cc1N	11%	58%	49%	67%	90% (active)	32.5%	46%	65%	48.6%	22%	39%	-74.8%	58%	98% (active)	50.6%	35%	51%	73.3% (active)
